Data as given in the supplement of paper PMC10849652.
The full data set covers some 7,900 targets. This sample favours those with a hit. About 0.6% of all pairs of compound and target were hits. Values without a mark were called inactive.

Each target was assayed with Cc1nc(Nc2n[nH]c3c2CN(C(=O)N[C@H](CN(C)C)c2ccccc2)C3(C)C)c2sccc2n1 (assay: log2 fold change, soluble protein after heating vs DMSO (PISA); higher = thermal stabilisation; K562 cells, 10 uM, 30 min; active = over 0.2 and 3.5 SD of the protein, either way, in both replicates (recomputed)).
In short: (§1)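 Soluble protein was quantified by TMTpro 16plex LC-MS/MS after channel sums were equalised. It was obtained as the supernatant after 21,000xg for 90 min from pooled aliquots of K562 cells (2×10^6 cells/mL, 10 μM compound, 30 min) heated for 3 min across 48°C-58°C and extracted in PBS with 0.5% NP-40 at 4°C. Thermal stability values are relative to control samples and come from duplicates. They are given as log2 fold changes.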

Chain of UniProt Q70SY1 (Q70SY1 whole entry, looked up): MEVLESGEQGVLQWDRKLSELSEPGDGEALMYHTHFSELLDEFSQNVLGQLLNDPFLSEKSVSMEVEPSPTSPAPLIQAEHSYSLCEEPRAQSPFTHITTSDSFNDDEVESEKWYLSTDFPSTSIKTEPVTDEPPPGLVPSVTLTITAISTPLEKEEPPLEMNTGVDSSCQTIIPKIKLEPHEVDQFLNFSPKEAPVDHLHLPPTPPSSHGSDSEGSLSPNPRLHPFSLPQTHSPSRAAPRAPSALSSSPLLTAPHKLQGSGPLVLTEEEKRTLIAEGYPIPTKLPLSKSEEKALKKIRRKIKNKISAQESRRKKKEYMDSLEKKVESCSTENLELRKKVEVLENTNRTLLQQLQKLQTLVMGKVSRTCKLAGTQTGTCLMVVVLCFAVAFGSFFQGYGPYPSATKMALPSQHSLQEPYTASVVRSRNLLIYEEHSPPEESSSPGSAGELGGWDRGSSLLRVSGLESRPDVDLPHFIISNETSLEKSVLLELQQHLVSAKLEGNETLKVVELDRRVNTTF
Chain of UniProt Q92828 (Q92828 whole entry, looked up): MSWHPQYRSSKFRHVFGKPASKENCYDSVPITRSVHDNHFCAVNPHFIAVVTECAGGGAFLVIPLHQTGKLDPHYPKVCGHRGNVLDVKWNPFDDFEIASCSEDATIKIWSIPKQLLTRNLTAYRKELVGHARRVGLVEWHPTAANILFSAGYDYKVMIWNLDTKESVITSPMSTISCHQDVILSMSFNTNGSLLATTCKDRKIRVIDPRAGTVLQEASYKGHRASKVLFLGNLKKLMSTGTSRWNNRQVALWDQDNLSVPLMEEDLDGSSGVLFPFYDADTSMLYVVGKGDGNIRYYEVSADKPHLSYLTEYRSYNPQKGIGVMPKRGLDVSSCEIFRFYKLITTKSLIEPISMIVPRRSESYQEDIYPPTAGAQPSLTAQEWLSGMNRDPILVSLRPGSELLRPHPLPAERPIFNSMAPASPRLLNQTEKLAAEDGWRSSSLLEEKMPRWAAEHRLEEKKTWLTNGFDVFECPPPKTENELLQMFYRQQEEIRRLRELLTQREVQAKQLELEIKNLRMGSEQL
Chain of UniProt Q9UHN6 (Q9UHN6 whole entry, looked up): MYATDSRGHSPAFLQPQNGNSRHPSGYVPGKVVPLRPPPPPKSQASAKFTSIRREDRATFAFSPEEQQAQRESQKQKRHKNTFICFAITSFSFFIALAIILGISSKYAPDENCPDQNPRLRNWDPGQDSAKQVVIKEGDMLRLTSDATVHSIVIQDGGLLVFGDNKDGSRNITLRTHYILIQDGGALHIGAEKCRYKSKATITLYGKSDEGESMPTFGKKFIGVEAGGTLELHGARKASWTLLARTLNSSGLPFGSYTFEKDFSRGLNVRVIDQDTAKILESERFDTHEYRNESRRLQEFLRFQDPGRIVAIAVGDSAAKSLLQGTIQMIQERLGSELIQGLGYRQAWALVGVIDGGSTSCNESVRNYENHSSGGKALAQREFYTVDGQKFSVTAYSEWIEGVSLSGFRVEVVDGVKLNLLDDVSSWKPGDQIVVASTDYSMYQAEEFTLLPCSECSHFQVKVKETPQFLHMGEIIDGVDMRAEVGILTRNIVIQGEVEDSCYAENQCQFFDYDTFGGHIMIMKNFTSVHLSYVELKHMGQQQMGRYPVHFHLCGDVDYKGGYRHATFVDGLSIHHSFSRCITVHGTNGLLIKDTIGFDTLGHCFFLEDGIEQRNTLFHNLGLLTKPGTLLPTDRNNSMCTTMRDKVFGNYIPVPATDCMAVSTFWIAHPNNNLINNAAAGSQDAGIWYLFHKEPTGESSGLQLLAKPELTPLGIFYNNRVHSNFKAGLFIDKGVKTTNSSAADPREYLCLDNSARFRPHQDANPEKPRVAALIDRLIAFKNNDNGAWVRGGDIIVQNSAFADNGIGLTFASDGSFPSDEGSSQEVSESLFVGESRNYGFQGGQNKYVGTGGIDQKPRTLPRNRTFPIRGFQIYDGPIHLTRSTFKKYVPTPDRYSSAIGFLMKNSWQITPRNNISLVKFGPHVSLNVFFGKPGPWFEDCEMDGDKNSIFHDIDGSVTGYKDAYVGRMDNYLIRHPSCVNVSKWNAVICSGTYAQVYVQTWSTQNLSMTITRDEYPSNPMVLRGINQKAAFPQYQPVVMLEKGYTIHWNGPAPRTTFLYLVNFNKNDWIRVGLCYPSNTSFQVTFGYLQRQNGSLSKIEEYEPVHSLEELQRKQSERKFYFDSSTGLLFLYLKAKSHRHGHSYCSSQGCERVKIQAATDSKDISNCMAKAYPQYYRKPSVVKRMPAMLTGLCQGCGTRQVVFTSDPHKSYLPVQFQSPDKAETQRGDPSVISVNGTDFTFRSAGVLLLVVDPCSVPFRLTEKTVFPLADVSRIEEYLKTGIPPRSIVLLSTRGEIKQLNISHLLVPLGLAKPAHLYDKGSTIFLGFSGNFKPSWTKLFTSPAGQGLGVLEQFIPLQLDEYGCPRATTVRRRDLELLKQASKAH
Chain of UniProt O75956 (O75956 whole entry, looked up): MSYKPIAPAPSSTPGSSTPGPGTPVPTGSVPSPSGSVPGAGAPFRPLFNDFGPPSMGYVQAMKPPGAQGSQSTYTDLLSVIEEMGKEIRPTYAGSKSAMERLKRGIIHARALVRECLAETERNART
Chain of UniProt Q9UBY8 (Q9UBY8 whole entry, looked up): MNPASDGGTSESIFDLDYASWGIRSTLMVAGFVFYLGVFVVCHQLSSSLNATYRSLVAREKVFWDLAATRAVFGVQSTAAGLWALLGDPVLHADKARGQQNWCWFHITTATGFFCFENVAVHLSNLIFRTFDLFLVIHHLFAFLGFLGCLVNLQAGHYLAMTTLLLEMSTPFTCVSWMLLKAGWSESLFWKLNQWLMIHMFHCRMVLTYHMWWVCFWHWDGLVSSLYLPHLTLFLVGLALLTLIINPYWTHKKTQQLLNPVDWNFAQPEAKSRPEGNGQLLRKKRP
Chain of UniProt A8MTT3 (A8MTT3 whole entry, looked up): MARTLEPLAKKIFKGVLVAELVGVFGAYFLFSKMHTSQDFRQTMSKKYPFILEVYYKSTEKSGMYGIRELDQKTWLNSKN
Chain of UniProt P33552 (P33552 whole entry, looked up): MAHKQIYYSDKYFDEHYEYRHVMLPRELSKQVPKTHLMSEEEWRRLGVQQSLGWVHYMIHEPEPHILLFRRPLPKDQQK

CCNDBP1 (UniProt O95273) and CORO2A (UniProt Q92828) are within 0.2 log units of each other in log2 fold change: 0.028 for the first, -0.052 for the second.

Going from CLN3 (UniProt Q13286) to CLASP2 (UniProt O75122), the log2 fold change falls from 0.002 to -0.278.

First: CRMP1 isoform 2 (UniProt Q14194)
Chain of UniProt Q14194 (Q14194 whole entry, looked up): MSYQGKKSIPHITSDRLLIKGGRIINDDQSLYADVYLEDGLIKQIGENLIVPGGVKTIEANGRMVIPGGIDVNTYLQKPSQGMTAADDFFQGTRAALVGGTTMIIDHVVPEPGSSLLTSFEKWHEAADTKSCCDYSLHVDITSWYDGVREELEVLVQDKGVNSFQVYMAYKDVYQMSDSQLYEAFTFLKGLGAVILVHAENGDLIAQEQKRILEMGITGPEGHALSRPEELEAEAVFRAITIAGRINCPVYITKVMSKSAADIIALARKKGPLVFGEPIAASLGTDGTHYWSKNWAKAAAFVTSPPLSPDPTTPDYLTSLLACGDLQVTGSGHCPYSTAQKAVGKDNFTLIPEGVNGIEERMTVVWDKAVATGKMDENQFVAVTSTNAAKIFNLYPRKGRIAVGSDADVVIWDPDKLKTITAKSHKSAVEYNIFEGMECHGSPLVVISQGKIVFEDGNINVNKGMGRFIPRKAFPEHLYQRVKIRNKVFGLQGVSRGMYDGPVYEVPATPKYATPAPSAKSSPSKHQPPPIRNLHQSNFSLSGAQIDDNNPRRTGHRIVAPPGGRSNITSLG
Second: CCDC82 (UniProt Q8N4S0)
The log2 fold change of the first is higher: 0.221 for the first, -0.017 for the second.

CNN1 (UniProt P51911) and CEBPZOS (UniProt A8MTT3) are within 0.2 log units of each other in log2 fold change: 0 for the first, 0.021 for the second.

CNRIP1 (UniProt Q96F85) and COMMD3-BMI1 (UniProt R4GMX3) are within 0.2 log units of each other in log2 fold change: -0.071 for the first, -0.02 for the second.

CREB3L2 (UniProt Q70SY1) and CEMIP2 (UniProt Q9UHN6) are within 0.2 log units of each other in log2 fold change: -0.009 for the first, 0.083 for the second.

CLN8 (UniProt Q9UBY8) and CKS2 (UniProt P33552) are within 0.2 log units of each other in log2 fold change: -0.11 for the first, -0.188 for the second.

CCDC187, A0A1W2PQX5 and CLCN5 isoform 2 (UniProt P51795) are within 0.2 log units of each other in log2 fold change: 0.027 for the first, 0.014 for the second.

First: CNOT4 isoform 9 (UniProt O95628)
Second: CLPTM1L (UniProt G5E9Z2)
The log2 fold change of the first is lower: -0.172 for the first, 0.099 for the second.

CDK2AP2 (UniProt O75956) and CLINT1 (UniProt Q14677) are within 0.2 log units of each other in log2 fold change: 0.028 for the first, -0.048 for the second.

CASP7 isoform 3 (UniProt P55210) and CDC25B isoform 4 (UniProt P30305) are within 0.2 log units of each other in log2 fold change: -0.001 for the first, -0.051 for the second.

For CCNT2 (UniProt O60583), the log2 fold change was -0.161.

What follows are targets tested with Cc1nc(Nc2ncc(C(=O)Nc3c(C)cccc3Cl)s2)cc(N2CCN(CCO)CC2)n1 [dasatinib] in the same assay as above.
In short: as §1

CCNDBP1 (UniProt O95273) and CORO2A (UniProt Q92828) are within 0.2 log units of each other in log2 fold change: 0.023 for the first, -0.066 for the second.

CLN3 (UniProt Q13286) and CRMP1 isoform 2 (UniProt Q14194) are within 0.2 log units of each other in log2 fold change: 0.064 for the first, -0.074 for the second.

CCDC82 (UniProt Q8N4S0) and CEBPZOS (UniProt A8MTT3) are within 0.2 log units of each other in log2 fold change: 0.015 for the first, 0.009 for the second.

CEMIP2 (UniProt Q9UHN6) and CLN8 (UniProt Q9UBY8) are within 0.2 log units of each other in log2 fold change: -0.044 for the first, 0.032 for the second.

CCND3 (UniProt P30281) and CKS2 (UniProt P33552) are within 0.2 log units of each other in log2 fold change: -0.08 for the first, 0.096 for the second.

Compared with CLCN5 isoform 2 (UniProt P51795), CNOT4 isoform 9 (UniProt O95628) is higher in log2 fold change: -0.177 for the first, 0.074 for the second.

Compared with CA1 (UniProt E5RIF9), CLINT1 (UniProt Q14677) is higher in log2 fold change: -0.098 for the first, 0.142 for the second.

CASP7 isoform 3 (UniProt P55210) and CFAP47 (UniProt Q6ZTR5) are within 0.2 log units of each other in log2 fold change: -0.239 for the first, -0.117 for the second.

CASK (UniProt O14936) and CCNT2 (UniProt O60583) are within 0.2 log units of each other in log2 fold change: 0.096 for the first, -0.02 for the second.

Each target was assayed with Cc1ncc(-c2ccnc(Nc3ccc(S(C)(=O)=O)cc3)n2)n1C(C)C in the same assay as above.
In short: as §1

Going from CCNDBP1 (UniProt O95273) to CORO2A (UniProt Q92828), the log2 fold change falls from 0.21 to -0.049.

First: CLN3 (UniProt Q13286)
Second: CLASP2 (UniProt O75122)
Chain of UniProt O75122 (O75122 whole entry, looked up): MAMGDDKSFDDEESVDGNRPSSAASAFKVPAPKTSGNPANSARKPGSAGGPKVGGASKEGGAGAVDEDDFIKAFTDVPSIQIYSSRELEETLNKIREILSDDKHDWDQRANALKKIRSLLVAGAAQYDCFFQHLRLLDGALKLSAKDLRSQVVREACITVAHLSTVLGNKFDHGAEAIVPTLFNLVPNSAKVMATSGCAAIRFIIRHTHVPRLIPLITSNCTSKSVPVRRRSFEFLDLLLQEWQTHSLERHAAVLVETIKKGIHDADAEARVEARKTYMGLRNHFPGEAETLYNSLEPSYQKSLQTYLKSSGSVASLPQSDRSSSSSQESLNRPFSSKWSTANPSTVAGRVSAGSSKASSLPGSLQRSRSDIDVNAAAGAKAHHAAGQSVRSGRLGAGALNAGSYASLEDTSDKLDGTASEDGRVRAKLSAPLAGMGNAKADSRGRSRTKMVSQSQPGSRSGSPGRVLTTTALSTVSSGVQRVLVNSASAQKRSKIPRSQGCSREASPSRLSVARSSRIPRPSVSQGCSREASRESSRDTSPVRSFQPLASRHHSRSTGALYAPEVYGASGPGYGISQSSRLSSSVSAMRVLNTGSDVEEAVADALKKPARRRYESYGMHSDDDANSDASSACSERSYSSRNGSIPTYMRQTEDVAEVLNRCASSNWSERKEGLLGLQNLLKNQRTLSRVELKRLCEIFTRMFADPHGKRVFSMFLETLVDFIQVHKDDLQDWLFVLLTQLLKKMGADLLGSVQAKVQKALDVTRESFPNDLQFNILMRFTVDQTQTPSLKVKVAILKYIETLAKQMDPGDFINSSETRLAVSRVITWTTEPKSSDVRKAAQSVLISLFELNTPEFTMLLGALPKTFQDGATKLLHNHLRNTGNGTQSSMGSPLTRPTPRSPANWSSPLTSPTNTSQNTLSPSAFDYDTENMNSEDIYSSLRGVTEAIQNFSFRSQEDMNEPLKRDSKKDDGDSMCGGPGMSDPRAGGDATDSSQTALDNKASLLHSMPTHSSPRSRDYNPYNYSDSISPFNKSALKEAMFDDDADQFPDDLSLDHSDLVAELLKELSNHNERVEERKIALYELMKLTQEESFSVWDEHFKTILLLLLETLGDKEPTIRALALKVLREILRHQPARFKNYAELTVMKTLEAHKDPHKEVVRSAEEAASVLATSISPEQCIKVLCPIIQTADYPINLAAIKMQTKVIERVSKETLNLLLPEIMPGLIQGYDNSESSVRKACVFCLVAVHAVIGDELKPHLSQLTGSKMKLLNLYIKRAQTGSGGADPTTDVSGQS
The log2 fold change of the first is higher: -0.02 for the first, -0.231 for the second.

CRMP1 isoform 2 (UniProt Q14194) and CCDC82 (UniProt Q8N4S0) are within 0.2 log units of each other in log2 fold change: -0.138 for the first, -0.043 for the second.

CNN1 (UniProt P51911) and CEBPZOS (UniProt A8MTT3) are within 0.2 log units of each other in log2 fold change: 0.031 for the first, -0.027 for the second.

CNRIP1 (UniProt Q96F85) and COMMD3-BMI1 (UniProt R4GMX3) are within 0.2 log units of each other in log2 fold change: 0.056 for the first, 0.046 for the second.

CREB3L2 (UniProt Q70SY1) and CEMIP2 (UniProt Q9UHN6) are within 0.2 log units of each other in log2 fold change: -0.119 for the first, 0.031 for the second.

CLN8 (UniProt Q9UBY8) and CKS2 (UniProt P33552) are within 0.2 log units of each other in log2 fold change: -0.083 for the first, -0.222 for the second.

CCDC187, A0A1W2PQX5 and CLCN5 isoform 2 (UniProt P51795) are within 0.2 log units of each other in log2 fold change: 0.104 for the first, -0.063 for the second.

CNOT4 isoform 9 (UniProt O95628) and CLPTM1L (UniProt G5E9Z2) are within 0.2 log units of each other in log2 fold change: 0 for the first, -0.053 for the second.

CDK2AP2 (UniProt O75956) and CLINT1 (UniProt Q14677) are within 0.2 log units of each other in log2 fold change: -0.063 for the first, -0.151 for the second.

CASP7 isoform 3 (UniProt P55210) and CDC25B isoform 4 (UniProt P30305) are within 0.2 log units of each other in log2 fold change: -0.102 for the first, -0.206 for the second.

With CCNT2 (UniProt O60583) the log2 fold change was -0.462.

What follows are targets tested with Cn1cc(-c2ccc3c(c2)CCN3C(=O)Cc2cccc(C(F)(F)F)c2)c2c(N)ncnc21 in the same assay as above.
In short: as §1

CCNDBP1 (UniProt O95273) and CORO2A (UniProt Q92828) are within 0.2 log units of each other in log2 fold change: -0.055 for the first, -0.017 for the second.

CLN3 (UniProt Q13286) and CLASP2 (UniProt O75122) are within 0.2 log units of each other in log2 fold change: -0.049 for the first, -0.155 for the second.

Going from CRMP1 isoform 2 (UniProt Q14194) to CCDC82 (UniProt Q8N4S0), the log2 fold change falls from 0.182 to -0.132.

CNN1 (UniProt P51911) and COMMD3-BMI1 (UniProt R4GMX3) are within 0.2 log units of each other in log2 fold change: 0.04 for the first, 0.141 for the second.

CREB3L2 (UniProt Q70SY1) and CEMIP2 (UniProt Q9UHN6) are within 0.2 log units of each other in log2 fold change: 0.039 for the first, 0.03 for the second.

Going from CLN8 (UniProt Q9UBY8) to CCND3 (UniProt P30281), the log2 fold change falls from 0.258 to 0.04.

CLCN5 isoform 2 (UniProt P51795) and CNOT4 isoform 9 (UniProt O95628) are within 0.2 log units of each other in log2 fold change: 0.041 for the first, 0.096 for the second.

CLPTM1L (UniProt G5E9Z2) and CDK2AP2 (UniProt O75956) are within 0.2 log units of each other in log2 fold change: 0.037 for the first, -0.022 for the second.

CLINT1 (UniProt Q14677) and CRTC3 (UniProt Q6UUV7) are within 0.2 log units of each other in log2 fold change: 0.047 for the first, -0.002 for the second.

CPNE5 (UniProt Q9HCH3) and CDC25B isoform 4 (UniProt P30305) are within 0.2 log units of each other in log2 fold change: -0.077 for the first, 0.095 for the second.
